Inconclusive results are not listed. Activity calls are given as the source filed them. The call rests on the fitted dose curve; in most records, active means well fitted inhibition curve with a large enough effect; inconclusive means small, poorly fitted or top-dose-only effect; inactive means flat fitted curve, though single readings scatter.
The compounds below were run against Luciferin 4-monooxygenase (Photinus pyralis) (UniProt P08659) (assay: qHTS screen for small molecules that inhibit ELG1-dependent DNA repair: SAR in Biochemical Luciferin Assay). Details: purified firefly luciferase, luciferin luminescence counter-screen; series mostly up to 57.5 µM; activity change, negative = inhibition: at the top concentration.
Description: Cancer cells divide rapidly compared to normal cells in the body. During cell division, cancer cells need to duplicate their genome by DNA replication. The failure of genome duplication leads to cancer cells' death. Therefore, inhibitors of DNA replication could specifically kill cancer cells. Based on this concept, many chemotherapeutic agents were developed and have been used to treat cancer patients. However, there are a limited number of agents available in the clinical setting, and some of those that do exist have low efficacy and severe side effects. Therefore, if we can find the compounds that effectively block DNA replication either by directly damaging DNA or by inhibiting other cellular mechanisms, the options for cancer treatment will be broadened. With this in mind, we developed a quantitative high-throughput ELG1-luciferase reporter gene assay. Small molecules that specifically block ELG1 function in response to DNA damage can be identified by monitoring the suppression of luciferase activity. Since ELG1 defines a pathway for repairing DNA damage, agents blocking ELG1 function can be used to sensitize cancer cells to chemotherapeutic agents whose mechanism of action involves the induction of DNA damage. This counter assay is a luciferase assay, that following treatment with putative ELG1 antagonists, aims to eliminate luciferase enhancers/inhibitors. NIH Molecular Libraries Probe Production Network [MLPCN] NIH Chemical Genomics Center [NCGC] MLPCN Grant: R03 MH092164 Assay Provider: Kyungjae Myung, NHGRI, NIH
3 uL of substrate reagent will be pipetted into each well in 1536-well white, solid-bottom plates using a FRD dispenser, followed by addition of 23 nL of DMSO or compounds by pintool. After compound addition, 1 µL of luciferase will be added into the wells. The plates will be read in a ViewLux CCD-based plate reader.

Row | SMILES | Potency | activity change, negative = inhibition
1 | O=C(Nc1ccccn1)c1sc2ccccc2c1Cl | 164 nM (active) | –
2 | O=c1[nH]c(-c2ccc(-c3cccc(Cl)c3)o2)nc2ccccc12 | 461 nM (active) | –
3 | COc1ccc(OC)c(-c2nnc3n2N=C(c2ccc(OC)c(OC)c2)CS3)c1 | – | 4.84% (inactive)
4 | CC(/C=C/C(=O)NO)=C\[C@@H](C)C(=O)c1ccc(N(C)C)cc1 | – | -28.1% (inactive)
5 | CN(Cc1ccco1)c1ncnc2ccc(-c3cccc(Cl)c3)cc12 | – | -10.7% (inactive)
6 | OCC1OC(n2cnc3c(=S)nc[nH]c32)C(O)C1O (stereo not given) | – | 4.5% (inactive)
7 | COc1cc2c(cc1OC)C1C(=O)c3c(O)cc4c(c3OC1CO2)C=CC(C)(C)O4 (stereo not given) | – | -5.2% (inactive)
8 | CS[C@@H]1SC[C@H]2C(=O)N(C)C(C(C)C)C(=O)OC[C@@H](NC(=O)c3cnc4ccccc4n3)C(=O)N[C@@H](C)C(=O)N(C)[C@H]1C(=O)N(C)C(C(C)C)C(=O)OC[C@@H](NC(=O)c1cnc3ccccc3n1)C(=O)N[C@@H](C)C(=O)N2C (stereo not given in full) | – | -3.21% (inactive)
9 | CN(C)c1cccc(-c2ccnc(N3CCC(C(N)=O)CC3)n2)c1 | 16400 nM (active) | –
10 | c1cncc(CNc2ncnc3ccc(-c4ccoc4)cc23)c1 | – | -6.33% (inactive)
11 | Cc1csc(CNc2ncnc3ccc(-c4ccoc4)cc23)c1 | – | -18.3% (inactive)
12 | N#Cc1ccc(-c2ccc(-c3nc4ccccc4c(=O)[nH]3)o2)cc1 | – | 0.924% (inactive)
13 | COc1ccc(C2=Nn3c(nnc3-c3ccccc3OC)SC2)cc1OC | – | 6.27% (inactive)
14 | O=C(COc1ccccc1F)Nc1ccc(-c2nc3ccccc3s2)cc1 | – | -25.4% (inactive)
15 | Cc1nc(Nc2nc3ccccc3o2)nc2c1CCCC2 | 651 nM (active) | –

— PubChem BioAssay AID686933 (National Center for Advancing Translational Sciences (NCATS), 2013)
